Experimental data reported in PubChem BioAssay (NCI).
The panel holds about 83,000 compounds, 20% with a hit somewhere; the sample as a whole holds those more often.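 Results are percent growth after 48 hours of single-concentration exposure. 100 means growth as in untreated cells, lower positive values show inhibition; negative values down to -100 show cell death.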 Values without a mark were called inactive. Calls of active or inactive are those of the source. How the source made its calls: active means growth percent below 10; inactive means the rest.

Tests used:
Assay in all cases: NCI-60 one-dose screen, 48 h (100 = growth as untreated, 0 = no growth, -100 = all killed)
Conditions in all cases: 10 µM unless noted
HCT-15 colon = test system: HCT-15 colon
HT29 colon = test system: HT29 colon
SNB-75 CNS = test system: SNB-75 CNS
SNB-19 CNS = test system: SNB-19 CNS
U251 CNS = test system: U251 CNS
PC-3 prostate = test system: PC-3 prostate
SK-MEL-5 melanoma = test system: SK-MEL-5 melanoma
UACC-62 melanoma = test system: UACC-62 melanoma
LOX IMVI melanoma = test system: LOX IMVI melanoma
SK-MEL-28 melanoma = test system: SK-MEL-28 melanoma
EKVX NSCLC = test system: EKVX NSCLC
SN12C renal = test system: SN12C renal
UO-31 renal = test system: UO-31 renal
TK-10 renal = test system: TK-10 renal
ACHN renal = test system: ACHN renal
CAKI-1 renal = test system: CAKI-1 renal
CCRF-CEM leukemia = test system: CCRF-CEM leukemia
MOLT-4 leukemia = test system: MOLT-4 leukemia
A498 renal = test system: A498 renal
SK-MEL-2 melanoma = test system: SK-MEL-2 melanoma

CN(C)c1ccc(/C=C/c2c(F)cccc2F)cc1
growth (HCT-15 colon): 98.6%
growth (HT29 colon): 92.3%
growth (SNB-75 CNS): 88.4%
growth (SNB-19 CNS): 105%
growth (U251 CNS): 89.9%
growth (PC-3 prostate): 81.7%
growth (SK-MEL-5 melanoma): 94.9%
growth (UACC-62 melanoma): 97.9%
growth (LOX IMVI melanoma): 88.1%
growth (SK-MEL-28 melanoma): 109%
growth (EKVX NSCLC): 76.2%
growth (SN12C renal): 98.2%
growth (UO-31 renal): 55.6%
growth (TK-10 renal): 109%
growth (ACHN renal): 92.7%
growth (CAKI-1 renal): 94.6%
growth (CCRF-CEM leukemia): 101%
growth (MOLT-4 leukemia): 97.4%

Cc1cccc(-c2cc(O)c(C(=O)N3CCOCC3)s2)c1
growth (HCT-15 colon): 21.4%
growth (HT29 colon): 52.2%
growth (SNB-75 CNS): 33.5%
growth (SNB-19 CNS): 31.5%
growth (U251 CNS): 28.6%
growth (PC-3 prostate): 60.5%
growth (SK-MEL-5 melanoma): 26%
growth (UACC-62 melanoma): 34.5%
growth (LOX IMVI melanoma): 33.2%
growth (SK-MEL-28 melanoma): 56.9%
growth (EKVX NSCLC): 58.6%
growth (SN12C renal): 49.1%
growth (UO-31 renal): 58.3%
growth (TK-10 renal): 61.7%
growth (ACHN renal): 60.6%
growth (CAKI-1 renal): 47.5%
growth (A498 renal): 26.7%
growth (CCRF-CEM leukemia): 35.5%
growth (MOLT-4 leukemia): 21.6%

CN(C)c1ccc(/C=C2\C=C(c3ccccc3)N(CCc3ccccc3)C2=O)cc1
growth (HCT-15 colon): 83.2%
growth (HT29 colon): 77.8%
growth (SNB-75 CNS): -29.1% (active)
growth (SNB-19 CNS): 46.6%
growth (U251 CNS): 33.2%
growth (PC-3 prostate): 52.3%
growth (SK-MEL-5 melanoma): 82.7%
growth (UACC-62 melanoma): 67.3%
growth (LOX IMVI melanoma): 48.9%
growth (SK-MEL-28 melanoma): 89.8%
growth (EKVX NSCLC): 46.9%
growth (UO-31 renal): 61%
growth (TK-10 renal): 88.7%
growth (ACHN renal): 57.6%
growth (CAKI-1 renal): 76.9%
growth (A498 renal): 72.8%
growth (CCRF-CEM leukemia): 102%
growth (MOLT-4 leukemia): 86.5%

CNC(=O)c1cc(Oc2ccc3nc(NC(=O)Nc4cc(C(F)(F)F)cc(C(F)(F)F)c4)sc3c2)ccn1
growth (HCT-15 colon): -4.69% (active)
growth (HT29 colon): -71.3% (active)
growth (SNB-75 CNS): -71.3% (active)
growth (SNB-19 CNS): 2.44% (active)
growth (U251 CNS): -81.8% (active)
growth (PC-3 prostate): -38.9% (active)
growth (SK-MEL-5 melanoma): -47.6% (active)
growth (UACC-62 melanoma): -63.3% (active)
growth (LOX IMVI melanoma): -87.5% (active)
growth (SK-MEL-28 melanoma): -71% (active)
growth (EKVX NSCLC): -18.7% (active)
growth (SN12C renal): -18.7% (active)
growth (UO-31 renal): -69.9% (active)
growth (TK-10 renal): -54.8% (active)
growth (ACHN renal): -52.9% (active)
growth (CAKI-1 renal): -17.6% (active)
growth (A498 renal): -58.8% (active)
growth (CCRF-CEM leukemia): 7.33% (active)
growth (MOLT-4 leukemia): 0.825% (active)

O=C1CSC(c2ccccc2)N1c1ccccc1 (configuration not stated)
growth (HCT-15 colon): 98.9%
growth (HT29 colon): 116%
growth (SNB-75 CNS): 99.5%
growth (SNB-19 CNS): 99.1%
growth (U251 CNS): 102%
growth (PC-3 prostate): 91.4%
growth (SK-MEL-5 melanoma): 98.1%
growth (UACC-62 melanoma): 103%
growth (LOX IMVI melanoma): 97.7%
growth (SK-MEL-28 melanoma): 106%
growth (SN12C renal): 101%
growth (UO-31 renal): 85.7%
growth (TK-10 renal): 110%
growth (ACHN renal): 101%
growth (CAKI-1 renal): 102%
growth (A498 renal): 61.7%
growth (CCRF-CEM leukemia): 97.1%
growth (MOLT-4 leukemia): 107%

CSc1nc(N)c(CNC(C)c2ccccc2)c(=O)n1C (configuration not stated)
growth (HCT-15 colon): 104%
growth (HT29 colon): 105%
growth (SNB-75 CNS): 93.4%
growth (SNB-19 CNS): 98.9%
growth (U251 CNS): 95%
growth (PC-3 prostate): 101%
growth (SK-MEL-5 melanoma): 113%
growth (UACC-62 melanoma): 98.8%
growth (LOX IMVI melanoma): 92.3%
growth (SK-MEL-28 melanoma): 109%
growth (EKVX NSCLC): 100%
growth (SN12C renal): 101%
growth (UO-31 renal): 80.5%
growth (TK-10 renal): 120%
growth (ACHN renal): 97.9%
growth (CAKI-1 renal): 107%
growth (A498 renal): 102%
growth (CCRF-CEM leukemia): 106%
growth (MOLT-4 leukemia): 93.1%

CN1C[C@@H](c2ccc(Cl)cc2)[C@]2(NC(=S)N(c3ccc(F)c(Cl)c3)C2=O)[C@@]12C(=O)NC1C=CC(Cl)=C[C@H]12 (some centres not stated)
growth (HCT-15 colon): 48.5%
growth (HT29 colon): 33.4%
growth (SNB-75 CNS): 53.2%
growth (SNB-19 CNS): 47.2%
growth (U251 CNS): 59.9%
growth (PC-3 prostate): 8.42% (active)
growth (SK-MEL-5 melanoma): 44.5%
growth (UACC-62 melanoma): 55.7%
growth (LOX IMVI melanoma): 43.5%
growth (SK-MEL-28 melanoma): 72.6%
growth (EKVX NSCLC): 50.7%
growth (SN12C renal): -63.2% (active)
growth (UO-31 renal): 26.1%
growth (TK-10 renal): 82%
growth (CCRF-CEM leukemia): 6.69% (active)
growth (MOLT-4 leukemia): 3.29% (active)

CC[C@]1(O)C[C@H]2CN(CCc3c([nH]c4ccccc34)[C@@](C(=O)OC)(c3cc4c(cc3OC)N(C=O)[C@H]3[C@@](O)(C(=O)OC)[C@H](OC(C)=O)[C@]5(CC)C=CCN6CC[C@]43[C@@H]65)C2)C1
growth (HCT-15 colon): 10.9%
growth (HT29 colon): -3.03% (active)
growth (SNB-75 CNS): 15.7%
growth (SNB-19 CNS): 10.1%
growth (U251 CNS): 24.2%
growth (PC-3 prostate): 18.3%
growth (SK-MEL-5 melanoma): -73.5% (active)
growth (UACC-62 melanoma): 23.9%
growth (LOX IMVI melanoma): 28.8%
growth (SK-MEL-2 melanoma): 58%
growth (EKVX NSCLC): 27.1%
growth (SN12C renal): 39.9%
growth (UO-31 renal): 28.6%
growth (TK-10 renal): 60.8%
growth (ACHN renal): 36.3%
growth (CAKI-1 renal): 26.5%
growth (CCRF-CEM leukemia): 5.75% (active)
growth (MOLT-4 leukemia): 5.04% (active)

CCN(CC)CCCNC(=O)c1ccc(N)cc1O
growth (HCT-15 colon): 96.1%
growth (HT29 colon): 103%
growth (SNB-75 CNS): 113%
growth (SNB-19 CNS): 106%
growth (U251 CNS): 99%
growth (PC-3 prostate): 94.2%
growth (SK-MEL-5 melanoma): 95.4%
growth (UACC-62 melanoma): 97.9%
growth (LOX IMVI melanoma): 90.6%
growth (SK-MEL-28 melanoma): 100%
growth (EKVX NSCLC): 103%
growth (UO-31 renal): 69.7%
growth (TK-10 renal): 106%
growth (ACHN renal): 98.3%
growth (CAKI-1 renal): 106%
growth (A498 renal): 56.2%
growth (CCRF-CEM leukemia): -32.8% (active)
growth (MOLT-4 leukemia): 91%

CCNCCNc1cc(-c2ccc(C(=O)OC)cc2)c(C#N)c2nc3ccccc3n12
growth (HCT-15 colon): 45.8%
growth (HT29 colon): 4.67% (active)
growth (SNB-75 CNS): -38.2% (active)
growth (SNB-19 CNS): 41.8%
growth (U251 CNS): -29% (active)
growth (PC-3 prostate): 54.1%
growth (SK-MEL-5 melanoma): 71.6%
growth (UACC-62 melanoma): -17.7% (active)
growth (LOX IMVI melanoma): -53.4% (active)
growth (SK-MEL-28 melanoma): 17%
growth (EKVX NSCLC): 84.8%
growth (SN12C renal): 67.4%
growth (UO-31 renal): -11.3% (active)
growth (TK-10 renal): 87.3%
growth (ACHN renal): 36.4%
growth (CAKI-1 renal): 58.2%
growth (A498 renal): 81.9%
growth (CCRF-CEM leukemia): -3.88% (active)
growth (MOLT-4 leukemia): 28.3%
